Reference: PubChem BioAssay AID1159580 (chemical genetic matrix, 2015)
Screen size: about 5,500 compounds; about 2,000 (36%) were called active. Inconclusive results (about 18%) are left out. Rule as the data show it: active = normalized growth mostly below about 0.91 (no sharp cut-off); inconclusive = no clear call, values can overlap the other calls; inactive = mostly above about 0.92. Some of the results follow.

Assay: chemical genetic growth profiling, strain panel (AID 1159580);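 also: tested at 20 µM; growth read once vehicle control cultures reached saturation at 30 °C; 1 = growth at the plate median or of vehicle wells; lower values mean less growth of the strain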
Details: growth OD
[1] = S. cerevisiae deletion strains, locus YDL101C, strain DUN1, active compounds read low
[2] = S. cerevisiae deletion strains, locus YHR030C, strain SLT2, active compounds read low
[3] = S. cerevisiae deletion strains, locus YAL013W, strain DEP1, active compounds read low
[4] = S. cerevisiae deletion strains, locus YBR229C, strain ROT2, active compounds read low
[5] = S. cerevisiae deletion strains, locus YCL061C, strain MRC1, active compounds read low
[6] = S. cerevisiae deletion strains, locus YDL134C, strain PPH21, active compounds read low
[7] = S. cerevisiae deletion strains, locus YDR150W, strain NUM1, active compounds read low
[8] = S. cerevisiae deletion strains, locus YEL061C, strain CIN8, active compounds read low
[9] = S. cerevisiae deletion strains, locus YGR078C, strain PAC10, active compounds read low
[10] = S. cerevisiae deletion strains, locus YHR087W, strain rtc3, active compounds read low
[11] = S. cerevisiae deletion strains, locus YJR043C, strain POL32, active compounds read low
[12] = S. cerevisiae deletion strains, locus YJR075W, strain HOC1, active compounds read low
[13] = S. cerevisiae deletion strains, locus YLR039C, strain RIC1, active compounds read low
[14] = S. cerevisiae deletion strains, locus YLR058C, strain SHM2 (second series), active compounds read low
[15] = S. cerevisiae deletion strains, locus YLR085C, strain ARP6, active compounds read low
[16] = S. cerevisiae deletion strains, locus YLR262C, strain YPT6, active compounds read low
[17] = S. cerevisiae deletion strains, locus YML094W, strain GIM5, active compounds read low
[18] = S. cerevisiae deletion strains, locus YMR219W, strain ESC1, active compounds read low
[19] = S. cerevisiae deletion strains, locus YMR263W, strain SAP30, active compounds read low
[20] = S. cerevisiae deletion strains, locus YNL153C, strain GIM3, active compounds read low
[21] = S. cerevisiae deletion strains, locus YNL298W, strain CLA4 (second series), active compounds read low
[22] = S. cerevisiae deletion strains, locus YNL322C, strain KRE1, active compounds read low
[23] = S. cerevisiae deletion strains, locus YNR030W, strain Alg12, active compounds read low
[24] = S. cerevisiae deletion strains, locus YOL006C, strain TOP1, active compounds read low
[25] = S. cerevisiae deletion strains, locus YPL055C, strain LGE1, active compounds read low
[26] = S. cerevisiae deletion strains, locus YPL241C, strain CIN2, active compounds read low
[27] = S. cerevisiae deletion strains, locus YPR135W, strain CTF4, active compounds read low

Measured: normalized growth

Clc1ccc(-c2csc(Nc3ccccc3)n2)s1
inactive: S. cerevisiae deletion strains, locus YAR019C, strain CDC15, active compounds read low 0.933 | S. cerevisiae deletion strains, locus YBL105C, strain PKC1, active compounds read low 0.933 | S. cerevisiae deletion strains, locus YBR135W, strain CKS1, active compounds read low 0.929 | S. cerevisiae deletion strains, locus YBR136W, strain MEC1, active compounds read low 0.923 | S. cerevisiae deletion strains, locus YBR160W, strain CDC28, active compounds read low 0.925 | S. cerevisiae deletion strains, locus YDL017W, strain CDC7, active compounds read low 0.928 | S. cerevisiae deletion strains, locus YDL028C, strain MPS1, active compounds read low 0.936 | [1] 0.943 | S. cerevisiae deletion strains, locus YDL108W, strain KIN28, active compounds read low 0.926 | S. cerevisiae deletion strains, locus YDL132W, strain cdc53, active compounds read low 0.94 | S. cerevisiae deletion strains, locus YDR052C, strain DBF4, active compounds read low 0.933 | S. cerevisiae deletion strains, locus YDR054C, strain cdc34, active compounds read low 0.907 | S. cerevisiae deletion strains, locus YDR226W, strain ADK1, active compounds read low 0.936 | S. cerevisiae deletion strains, locus YFL009W, strain cdc4, active compounds read low 0.929 | S. cerevisiae deletion strains, locus YFL029C, strain CAK1, active compounds read low 0.923 | S. cerevisiae deletion strains, locus YFR003C, strain YPI1, active compounds read low 0.933 | S. cerevisiae deletion strains, locus YFR028C, strain CDC14, active compounds read low 0.926 | S. cerevisiae deletion strains, locus YIL147C, strain SLN1, active compounds read low 0.932 | S. cerevisiae deletion strains, locus YJR016C, strain ILV3, active compounds read low 0.925 | S. cerevisiae deletion strains, locus YKL193C, strain SDS22, active compounds read low 0.921 | S. cerevisiae deletion strains, locus YMR001C, strain CDC5, active compounds read low 0.925 | S. cerevisiae deletion strains, locus YMR277W, strain FCP1, active compounds read low 0.921 | S. cerevisiae deletion strains, locus YNL006W, strain LST8, active compounds read low 0.932 | S. cerevisiae deletion strains, locus YNL161W, strain CBK1, active compounds read low 0.923 | S. cerevisiae deletion strains, locus YNL207W, strain RIO2, active compounds read low 0.915 | S. cerevisiae deletion strains, locus YNL222W, strain SSU72, active compounds read low 0.931 | S. cerevisiae deletion strains, locus YOL078W, strain AVO1, active compounds read low 0.926 | S. cerevisiae deletion strains, locus YOR329C, strain SCD5, active compounds read low 0.922 | S. cerevisiae deletion strains, locus YPL209C, strain IPL1, active compounds read low 0.915 | S. cerevisiae deletion strains, locus YPR025C, strain CCL1, active compounds read low 0.926 | S. cerevisiae deletion strains, locus YPR106W, strain ISR1, active compounds read low 0.906 | S. cerevisiae deletion strains, locus YPR111W, strain DBF20, active compounds read low 0.917 | S. cerevisiae deletion strains, strain NNK1, active compounds read low 0.916 | S. cerevisiae deletion strains, strain TSCII, active compounds read low 0.92
active: S. cerevisiae deletion strains, locus YDL214C, strain PRR2, active compounds read low 0.382 | S. cerevisiae deletion strains, locus YDR477W, strain SNF1, active compounds read low 0.24 | S. cerevisiae deletion strains, locus YER123W, strain YCK3, active compounds read low 0.354 | S. cerevisiae deletion strains, locus YER133W, strain GLC7, active compounds read low 0.363 | S. cerevisiae deletion strains, locus YFR019W, strain FAB1, active compounds read low 0.593 | S. cerevisiae deletion strains, locus YGR040W, strain KSS1, active compounds read low 0.311 | S. cerevisiae deletion strains, locus YGR052W, strain FMP48, active compounds read low 0.203 | S. cerevisiae deletion strains, locus YGR092W, strain DBF2, active compounds read low 0.33 | [2] 0.146 | S. cerevisiae deletion strains, locus YHR079C, strain IRE1, active compounds read low 0.452 | S. cerevisiae deletion strains, locus YHR082C, strain KSP1, active compounds read low 0.23 | S. cerevisiae deletion strains, locus YHR205W, strain SCH9, active compounds read low 0.273 | S. cerevisiae deletion strains, locus YJL095W, strain BCK1, active compounds read low 0.224 | S. cerevisiae deletion strains, locus YJL157C, strain FAR1, active compounds read low 0.434 | S. cerevisiae deletion strains, locus YJR066W, strain TOR1 (second series), active compounds read low 0.471 | S. cerevisiae deletion strains, locus YJR066W, strain TOR1, active compounds read low 0.276 | S. cerevisiae deletion strains, locus YKL048C, strain ELM1, active compounds read low 0.771 | S. cerevisiae deletion strains, locus YKL067W, strain YNK1, active compounds read low 0.521 | S. cerevisiae deletion strains, locus YKL101W, strain HSL1, active compounds read low 0.451 | S. cerevisiae deletion strains, locus YKL203C, strain TOR2, active compounds read low 0.385 | S. cerevisiae deletion strains, locus YLR113W, strain HOG1, active compounds read low 0.216 | S. cerevisiae deletion strains, locus YLR133W, strain CKI1, active compounds read low 0.39 | S. cerevisiae deletion strains, locus YLR403W, strain SFP1, active compounds read low 0.332 | S. cerevisiae deletion strains, locus YML070W, strain DAK1, active compounds read low 0.408 | S. cerevisiae deletion strains, locus YMR205C, strain PFK2 (second series), active compounds read low 0.578 | S. cerevisiae deletion strains, locus YNL020C, strain ARK1, active compounds read low 0.419 | S. cerevisiae deletion strains, locus YNL183C, strain NPR1, active compounds read low 0.148 | S. cerevisiae deletion strains, locus YNL307C, strain MCK1 (second series), active compounds read low 0.28 | S. cerevisiae deletion strains, locus YOL136C, strain PFK27, active compounds read low 0.453 | S. cerevisiae deletion strains, locus YOR061W, strain CKA2, active compounds read low 0.414 | S. cerevisiae deletion strains, locus YOR119C, strain RIO1, active compounds read low 0.409 | S. cerevisiae deletion strains, locus YOR231W, strain MKK1, active compounds read low 0.435 | S. cerevisiae deletion strains, locus YPL031C, strain PHO85, active compounds read low 0.295 | S. cerevisiae deletion strains, locus YPL153C, strain RAD53, active compounds read low 0.438 | S. cerevisiae deletion strains, locus YPL204W, strain HRR25, active compounds read low 0.435 | S. cerevisiae deletion strains, locus YPL256C, strain CLN2, active compounds read low 0.289

Clc1ccc(-c2csc(-c3ccno3)n2)s1
active: [6] 0.565 | [8] 0.89 | [2] 0.484 | [13] 0.57 | [14] 0.932 | [15] 0.644 | [16] 0.777 | [18] 0.937 | [24] 0.655 | [26] 0.81
inactive: [3] 0.942 | [4] 0.958 | [5] 0.985 | [1] 0.915 | [7] 1.01 | [9] 0.96 | [10] 0.954 | [11] 1.01 | [12] 0.929 | [17] 0.868 | [19] 0.952 | S. cerevisiae deletion strains, locus YMR307W, strain GAS1, active compounds read low 0.702 | S. cerevisiae deletion strains, locus YNL128W, strain TEP1, active compounds read low 0.939 | [20] 1 | [21] 0.899 | [22] 0.97 | [23] 0.9 | [25] 0.851 | [27] 0.741

Clc1cccc(-c2csc(Nc3cccnc3)n2)c1
inactive: [3] 0.935 | [4] 0.998 | [5] 0.957 | [1] 1.04 | [6] 0.997 | [7] 0.954 | [8] 0.993 | [9] 0.979 | S. cerevisiae deletion strains, locus YGR229C, strain SMI1, active compounds read low 1 | [2] 0.729 | [10] 0.974 | S. cerevisiae deletion strains, locus YJL187C, strain SWE1, active compounds read low 0.957 | [11] 0.921 | [12] 0.978 | [13] 0.951 | [14] 0.99 | [15] 0.839 | [16] 1 | [17] 0.971 | [18] 0.992 | [19] 0.914 | [20] 0.971 | [21] 0.881 | [22] 1 | [23] 0.968 | [24] 0.979 | [25] 0.839 | [26] 0.915 | [27] 0.884 | S. cerevisiae strains, strain wild type, active compounds read low 0.997
